Assay outcomes as filed in PubChem.
HEK cytotox = cytotoxic compounds in HEK 293 cells; HEK 293 viability, ATP luminescence (CellTiter-Glo), 48-72 h; Potency, µM (series often up to 115 µM), inactives show at the highest dose activity change, negative = cytotoxicity, hits mostly inhibitors; actives 6.6% (n = 94,000); note: nearly all actives have a fitted effect of over 60% in size
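Cells seeded first (HEK 293, 250 cells/well), then compound added by pintool. Incubation ran 48 or 72 hr at 37 degree Celsius. CellTiter-Glo was added and luminescence imaged after 10 min at room temperature.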
FLuc inh = Photinus pyralis luciferase inhibition; AID 1347043; Potency, µM (doses to about 115 µM), hits mostly inhibitors; purified P. pyralis luciferase, luminescence, biochemical; actives 2.5% (n = 76,000); note: nearly all actives have a fitted effect of over 65% in size
Target sequence (P08659 whole entry, looked up): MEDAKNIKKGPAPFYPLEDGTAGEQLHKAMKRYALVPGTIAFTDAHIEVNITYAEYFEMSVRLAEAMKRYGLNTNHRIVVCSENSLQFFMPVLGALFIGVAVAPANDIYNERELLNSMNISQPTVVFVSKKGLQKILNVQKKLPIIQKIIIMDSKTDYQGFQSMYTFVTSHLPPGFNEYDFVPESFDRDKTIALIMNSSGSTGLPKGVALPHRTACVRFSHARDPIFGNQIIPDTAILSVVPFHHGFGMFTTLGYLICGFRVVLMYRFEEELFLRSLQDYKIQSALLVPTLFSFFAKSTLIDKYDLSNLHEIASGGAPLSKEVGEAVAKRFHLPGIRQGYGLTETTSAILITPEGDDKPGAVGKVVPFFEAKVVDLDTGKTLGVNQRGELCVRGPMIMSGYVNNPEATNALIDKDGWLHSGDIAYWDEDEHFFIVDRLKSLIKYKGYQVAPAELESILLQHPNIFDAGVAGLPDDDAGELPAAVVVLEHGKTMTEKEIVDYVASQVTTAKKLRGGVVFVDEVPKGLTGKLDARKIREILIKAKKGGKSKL
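Purified 10nM P. pyralis luciferase with 10uM D-luciferin and 10uM ATP in 50mM Tris acetate pH 7.5, 10mM Mg acetate, 0.01% Tween-20, 0.05% BSA. qHTS titration; luminescence read by CCD imager.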
GPT2 inhibitor = GPT2 alanine aminotransferase inhibition. Recombinant GPT2, coupled pyruvate oxidase/HRP Amplex Red fluorescence. Potency, µM (titrated, usually from 57.7 µM), inactives show at the highest dose activity change, negative = inhibition, actives largely listed as inhibitors. actives 0.25% (n = 100,000). AID 1671188; note: nearly all actives have a fitted effect of over 60% in size
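Fluorescence of coupled pyruvate oxidase/HRP/Amplex Red system (50uM Amplex, 30 min, dark) reports pyruvate formed by GPT2. Enzyme reaction: 10ng/uL GPT2, 2mM L-alanine, 250uM a-KG, 30 min room temperature, pH 7.5; 50uM AOA control.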
hNpr1 antagonist = blocks ANP-stimulated signaling of human Npr1 receptor; HEK293 hNpr1 GloSensor cGMP, ANP-stimulated luminescence; Potency, µM (series often up to 46.3 µM), without a hit: top-dose activity change, negative = inhibition, actives largely listed as inhibitors; actives 1.6% (n = 76,000); AID 1347048; calls by dose curve; note: nearly all actives have a fitted effect of over 60% in size
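HEK293 cells stably expressing human Npr1 and cGMP GloSensor pGS-40F, loaded 2 h with 2% GloSensor reagent, given compound 30 min at room temperature. Luminescence read before and 20 min after 0.1 nM hNppA.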
3T3 cytotox = NIH 3T3 cell cytotoxicity; Potency, µM (top dose mostly 96.7 µM), inactives show at the highest dose activity change, negative = cytotoxicity, most hits filed as inhibitors; AID 1345082; actives 4.3% (n = 94,000); NIH 3T3 viability, CellTiter-Glo ATP luminescence, 48-72 h; note: nearly all actives have a fitted effect of over 55% in size
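First NIH 3T3 cells are plated at 400 cells/well; next compound is pinned in; then plates incubate 48 or 72 hr at 37 °C; finally CellTiter-Glo is added and luminescence read after 10 min.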
Active calls of the source: *; i = inactive; ? = inconclusive; · = no result shown; ! = not confirmed by another sample; [ ] = remark or other dose. A selection: hits, their analogues and other compounds. The true share with any hit is near 10%. Unless noted, calls come from the whole dose curve; as a rule, active = well fitted curve in the direction sought with a large enough effect; inconclusive = small, poorly fitted or top-dose-only effect, or another doubt; inactive = no such curve, though single readings can be large; an effect the other way counts as inactive or inconclusive. % is set by controls: 0 for no effect and ±100 for the full control effect; potency is the fitted concentration of half-maximal effect.

SMILES | HEK cytotox | FLuc inh | GPT2 inhibitor | hNpr1 antagonist | 3T3 cytotox
CCC(=O)NCc1cccnc1Oc1ccccc1OC | -5% | i | i | 3% | i
O=C(c1ccc2c(c1)OCO2)N1CCCC2(C1)Nc1cccnc1NC2=NC1CCCC1 (centres undefined) | -26% | i | ? | -1% | -13%
COc1cccc(CC(=O)N2CCN(C(=O)c3nnn4c3COC(c3ccccc3)C4)CC2)c1 (centres undefined) | -8% | i | i | -14% | -2%
Cc1ccccc1CN1Cc2nc(-c3cccc(C(N)=O)c3)ccc2OCC1=O | 71µM* | i | i | -14%[70.6 µM] | ?
CC(C)Oc1ccccc1CN1C[C@@H](CO)[C@H](c2ccncc2)C1 | 40µM* | i | -3% | -17% | ?
Cc1ccc(C2Cn3nnc(C(=O)N4CCN(C(=O)c5ccc(F)cc5)CC4)c3CO2)cc1 (centres undefined) | -10% | i | i | 2% | -3%
Cc1cc(C)cc(NC(=O)c2ccc3c(c2)N(C)C2CCCCCN2C3=O)c1 (centres undefined) | ? | i | i | 0% | -25%
CC1(C(=O)NCc2ccncc2)CN(Cc2ccccc2)Cc2ccc(N3CCOCC3)nc21 (centres undefined) | -19% | i | 4% | -6% | ?
O=C(c1ccc2nc(-c3ccccn3)oc2c1)N1CCCCC1 | 28µM* | · | -27%[88.5 µM] | · | 20µM*
O=C(Nc1ccccc1)N[C@H]1CO[C@H]2[C@@H]1OC[C@@H]2Nc1nccc(-c2cccs2)n1 | 63µM* | ? | -4%[88.5 µM] | -15%[70.6 µM] | ?
Cc1nn(-c2ccccc2)c(Oc2ccccc2F)c1CCC(=O)NCc1ccco1 | 45µM* | i | i | ? | ?
COc1ccccc1Cn1c(=O)c(C(=O)NCCc2ccc(Cl)cc2)nc2cccnc21 | ? | · | -12% | · | ?
COc1cccc(NC(=O)NC[C@H]2O[C@@H](CC(=O)N3CCN(c4ccc(F)cc4)CC3)[C@H](O)[C@@H]2O)c1 | 2% | i | 0% | 0% | -11%
CN(Cc1ccc(-c2ccccc2)cc1)Cc1cccnc1 | ? | 50µM* | -24%[88.5 µM] | 8.9µM* | ?
O=C(NC1CCCCC1)N[C@H]1CO[C@H]2[C@@H]1OC[C@@H]2n1nnnc1-c1ccc2c(c1)OCO2 | -22% | i | i | 2% | -20%
COc1ccc(-c2ccc3ncc(Nc4ccc(CN5CCN(C)CC5)cc4)n3n2)cn1 | ? | i | i | 6%[70.6 µM] | ?
COC1CCOC2(CCN(C(=O)Cc3cccc(F)c3)CC2)C1 (centres undefined) | -7% | i | i | 0% | -10%
O=C(CN1C(=O)NC2(CCS(=O)(=O)CC2)C1=O)Nc1ccc2c(c1)OCCO2 | 1% | 35µM* | 4% | -5% | i
CSc1ccc(NC(=O)C2CCN(C(=O)c3ncn4c3COC(c3ccc(F)cc3)C4)CC2)cc1 (centres undefined) | ? | ? | i | -27% | -2%
CN1CCN(Cc2nnc(C(=O)N3CCC[C@@H]3c3ccc(Br)cc3)n2Cc2ccccc2)CC1 | ? | i | -27% | -14% | ?
CC1(c2noc(-c3ccncc3)n2)CCN(C(=O)CCc2cc(Cl)no2)CC1 | ? | · | i | · | -26%
CCCn1nccc1C(=O)N1CCCC(c2[nH]ncc2Cc2ccccc2)C1 (centres undefined) | 50µM* | i | ? | -25% | ?
Cc1cccc(-c2nc3cc(C(=O)NCC(C)C)ccc3o2)n1 | ? | · | i | · | ?
COc1ccc(S(=O)(=O)N2CCc3c(C(=O)NCCN(C)C)cccc32)cc1 | ? | ? | 3% | -17% | ?
COc1cc(F)ccc1-c1nccc2c(=O)cc(-c3cnn(C)c3)oc12 | ? | i | -2%[88.5 µM] | -1%[70.6 µM] | ?
SMILES | HEK cytotox | FLuc inh | GPT2 inhibitor | hNpr1 antagonist | 3T3 cytotox
CC(=O)c1ccc(NC(=O)N[C@H]2CO[C@H]3[C@@H]2OC[C@@H]3Nc2nccc(-c3cccs3)n2)cc1 | 4% | i | -3% | 1% | -1%
Cc1nn2c(c1-c1ccccc1C(C)C)N(C(=O)c1cc3ccccc3n1C)CCC2 | 50µM* | i | 1%[88.5 µM] | ? | 22µM*
O=C(COc1ccccc1)Nc1ccc2c(c1)CN(CCc1ccc(F)cc1)C(=O)CO2 | ? | ? | i | 16µM* | ?
O=C(NC[C@H]1Cn2c(-c3ccc(F)cc3)cnc2CO1)c1ccc(Cl)cc1 | 89µM* | ? | 4%[88.5 µM] | 18µM* | ?
CC(Cc1cccnc1)Nc1cc(-c2ccccc2F)nc2ccnn12 (centres undefined) | 79µM* | i | i | 4% | ?
COc1cc(OC)cc(C(=O)NC2CCCN(c3cc(-c4ccc(F)cc4)[nH]n3)C2)c1 (centres undefined) | 45µM* | ? | -22% | -12% | ?
CN1c2cc(C(=O)Nc3ccc(Oc4ccccc4)cc3)ccc2C(=O)N2CCCCCC21 (centres undefined) | 10µM* | ? | -7% | ? | ?
O=C(NCc1ccccc1F)c1cc(-c2ccc(Cl)cc2Cl)c2nncn2n1 | ? | · | i | · | ?
Cc1ccccc1C(=O)N1CCC(N2C(=O)c3c(c(C)nn3-c3ccccc3)C2C(C)C)CC1 (centres undefined) | 40µM* | · | · | · | ?
CN1CCC(C(=O)N2Cc3ccccc3CC3(CCCN(Cc4ccccc4)C3)C2)CC1 (centres undefined) | ? | · | i | · | ?
CC(C)NC(=O)N1CCC(Oc2ccccc2-c2nc(-c3ccccc3)no2)C1 (centres undefined) | ? | ? | i | 13% | ?
O=[S+]([O-])(NC1CCN(c2ccnc3ccnn23)CC1)c1ccccc1 | ? | · | i | · | ?
COc1ccc(C2Cn3nnc(C(=O)N4CCN(C(=O)c5ccccc5)CC4)c3CO2)cc1 (centres undefined) | ? | i | i | -28% | -13%
COc1ccc(S(=O)(=O)N[C@H]2C[C@@H](c3nc(-c4ccc(C)cc4)no3)N(C)C2)cc1 | 79µM* | 25µM* | ? | ? | ?
COc1ccc(C(=O)N2CCC(Cc3nc(-c4ccccc4)n[nH]3)CC2)cc1OC | -22% | ? | i | 2% | -2%
Cc1cccc(-c2cccc(CN3CCC(NC(=O)c4ccccc4)CC3)c2)c1 | 35µM* | · | i | · | 25µM*
O=C(c1ccc(Cl)cc1)N1CC2(CCCN(C3COC3)C2)Cc2ccccc21 (centres undefined) | ? | · | 4% | · | -12%
CCc1nc2c(c(-c3ccc(O)cc3)n1)CN(Cc1cccc3ccccc13)CC2 | 89µM* | i | i | -21% | ?
COc1cccc(-c2ccc(CN3CCCC3C(=O)NC3CCCC3)cc2)c1 (centres undefined) | ? | · | -1% | · | ?
O=C(NC1CCN(c2cc(-c3ccccc3)[nH]n2)CC1)c1cccc(Cl)c1 | 28µM* | i | 1% | 0% | ?
